The source of these data is PMC4336329 (PLoS ONE, 2015).

The whole screen tested about 310,000 compounds, of which about 14,000 (4.5%) showed an effect of 50% or more. Effects have a minus sign here. Shown is part of a subset that was picked to be rich in strong results.
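Note: peak tail current of the secondary pulse compared with the same well before compound.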

Chain of human ether-à-go-go-related gene (hERG) potassium channel (Q12809 whole entry, looked up): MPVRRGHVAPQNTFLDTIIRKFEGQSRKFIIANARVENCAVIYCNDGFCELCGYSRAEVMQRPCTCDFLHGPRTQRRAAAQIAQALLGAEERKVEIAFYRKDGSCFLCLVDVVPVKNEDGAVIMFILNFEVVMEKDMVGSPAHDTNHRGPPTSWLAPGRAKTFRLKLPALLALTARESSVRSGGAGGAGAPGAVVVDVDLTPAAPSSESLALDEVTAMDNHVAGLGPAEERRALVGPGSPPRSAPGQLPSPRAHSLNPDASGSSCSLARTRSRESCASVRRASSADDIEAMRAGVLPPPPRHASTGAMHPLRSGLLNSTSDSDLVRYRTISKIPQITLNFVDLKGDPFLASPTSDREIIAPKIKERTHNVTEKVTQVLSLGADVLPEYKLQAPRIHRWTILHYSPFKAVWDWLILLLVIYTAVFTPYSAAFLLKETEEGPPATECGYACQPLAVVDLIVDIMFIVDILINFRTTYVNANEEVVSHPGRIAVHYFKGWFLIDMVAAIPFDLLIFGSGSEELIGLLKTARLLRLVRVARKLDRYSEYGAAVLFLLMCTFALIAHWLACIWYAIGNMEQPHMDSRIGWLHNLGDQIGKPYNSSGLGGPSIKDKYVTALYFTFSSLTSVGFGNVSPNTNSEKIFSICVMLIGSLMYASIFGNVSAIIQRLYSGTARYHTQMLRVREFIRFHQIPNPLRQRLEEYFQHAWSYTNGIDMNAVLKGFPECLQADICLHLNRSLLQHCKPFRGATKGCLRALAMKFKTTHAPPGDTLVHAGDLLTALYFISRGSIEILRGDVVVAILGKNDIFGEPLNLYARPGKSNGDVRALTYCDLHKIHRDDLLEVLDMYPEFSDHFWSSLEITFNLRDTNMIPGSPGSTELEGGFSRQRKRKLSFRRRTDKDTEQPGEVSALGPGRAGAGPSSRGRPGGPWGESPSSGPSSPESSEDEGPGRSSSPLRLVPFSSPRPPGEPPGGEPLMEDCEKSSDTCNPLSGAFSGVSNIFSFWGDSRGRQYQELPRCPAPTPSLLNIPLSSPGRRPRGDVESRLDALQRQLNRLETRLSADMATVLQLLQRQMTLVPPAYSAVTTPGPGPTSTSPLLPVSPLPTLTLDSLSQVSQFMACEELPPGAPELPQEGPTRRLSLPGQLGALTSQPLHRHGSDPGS

This assay has as its target human ether-à-go-go-related gene (hERG) potassium channel (human, UniProt Q12809). The assay can be described thus: primary screen, population patch clamp on CHO cells stably expressing hERG; higher = less effect of the substance.
As to `CCn1c(SC)nnc1-c1nnc(SC)n1CC`, the “hERG current change (%, negative = inhibition) at 10uM” value is given as -7.09%.

`COc1ccc(NC(=O)C2Cc3cccc(OC)c3O/C2=N\O)cc1` (centres unmarked): the “hERG current change (%, negative = inhibition) at 10uM” value was 6.66%. Take `Oc1ccccc1-c1nc(NCC2CCCO2)c2ccccc2n1` (centres unmarked): the “hERG current change (%, negative = inhibition) at 10uM” value is recorded as 19%.

`CSCC[C@H](NC(=O)OC(C)(C)C)c1nnc(SCC(=O)Nc2c(C)cccc2C)o1`: the “hERG current change (%, negative = inhibition) at 10uM” value is reported as -14.5%. Under `Cc1nn(C)c(Cl)c1CN1CCCC(CCC(=O)NCc2ccccc2F)C1` (centres unmarked) stands -27%. Under `CCN1C(=O)c2ccccc2Sc2ccc(C(=O)NCCCN3CCOCC3)cc21` stands -17.8%; under `Cc1ccc(-c2noc(C3CCCN(C(=O)c4ccc(Cl)cc4)C3)n2)o1` (centres unmarked), -55.2%. For the compound `COc1ccc(NC(=O)CSc2nc3ccccc3c(=O)n2CCNC(C)=O)cc1`, the “hERG current change (%, negative = inhibition) at 10uM” value is -73.6%. Under `COc1ccccc1OCCOc1ccc(/C=C2\C(=N)N3N=C(S(C)(=O)=O)SC3=NC2=O)cc1` stands 12%. For the compound `COc1ccc(N2CCN(CCC(N)=O)CC2)cc1`, the “hERG current change (%, negative = inhibition) at 10uM” value is reported as 3.39%. Consider `Cc1oc(-c2cc3c(cc2Cl)OCO3)nc1CN1CCCC(C(=O)N2CCOCC2)C1` (centres unmarked), for which the “hERG current change (%, negative = inhibition) at 10uM” value stood at -24.7%. Consider `CCCn1c(=N)n(CC(O)COc2ccc(C)cc2)c2ccccc21.Cl` (centres unmarked), for which the “hERG current change (%, negative = inhibition) at 10uM” value is -89%. Under `O=c1c2[nH]c3ccc(Br)cc3c2ncn1CCCn1ccnc1` stands -64.4%; under `Cc1ccc2[nH]c3c(=O)n(CC(=O)N4CCN(C)CC4)ncc3c2c1`, -1.46%. On to `O=C(NC1CCN(Cc2ccccc2)CC1)c1c(Cl)cccc1Cl`, for which the “hERG current change (%, negative = inhibition) at 10uM” value is listed as -10.7%. Under `COCCn1c(-c2ccc(OC)c(OC)c2)nc2ccccc21` stands -21.6%. Consider `Cc1ccsc1C(=O)C1CCCN(Cc2cccc(OCCO)c2)C1` (centres unmarked), for which the “hERG current change (%, negative = inhibition) at 10uM” value stood at -16.3%. Take `Cc1ccc(Cn2cc(/C=C/C(=O)O)c(-c3ccccc3)n2)cc1`: the “hERG current change (%, negative = inhibition) at 10uM” value is recorded as 6.77%.

`O=C1C(=O)N(CCN2CCOCC2)C(c2ccncc2)/C1=C(/O)c1ccc2c(c1)OCO2` (centres unmarked): the “hERG current change (%, negative = inhibition) at 10uM” value is 8.87%. Regarding `CSCc1ccc(C(=O)N2CCC(CCC(=O)N(C)Cc3ccccc3)CC2)o1`, the “hERG current change (%, negative = inhibition) at 10uM” value is recorded as -50.7%.

For `CCN1CCN(c2c(C=O)c(Cl)nc3ccc(OC)cc23)CC1`, the “hERG current change (%, negative = inhibition) at 10uM” value is -54.5%.

On to `O=C(NCCCN1CCOCC1)c1ccccc1NS(=O)(=O)c1ccc(F)cc1`, for which the “hERG current change (%, negative = inhibition) at 10uM” value was -41.5%. Regarding `CS(=O)(=O)N1CCN(c2ccccc2NC(=O)c2ccc(Br)o2)CC1`, the “hERG current change (%, negative = inhibition) at 10uM” value was found to be -36.3%. Regarding `C(=N\N1CCOCC1)/c1ccsc1.O=P(O)(O)O`, the “hERG current change (%, negative = inhibition) at 10uM” value was found to be 18.8%.

`CCc1ccc(S(=O)(=O)Nc2c(C)n(C)n(-c3ccccc3)c2=O)cc1`: the “hERG current change (%, negative = inhibition) at 10uM” value is given as -2.47%. Under `CS(=O)(=O)N1CCC(C(=O)NCc2ccco2)CC1` stands 6.1%; under `COc1ccc(NC(=O)C(=O)NCC(c2ccco2)N2CCc3ccccc3C2)cc1OC` (centres unmarked), -69.4%; under `Cc1ccc(Cl)cc1N1CCN(Cc2cc3c(cc2O)CCC3)CC1`, 4.92%. Under `Cc1ccc(Cl)cc1NC(=O)CN1CCN(S(=O)(=O)N2CCC(C)CC2)CC1` stands -41.3%; under `O=C(CSC1CC(=O)N(c2ccc(C(=O)O)cc2)C1=O)Nc1ccc2ccccc2c1` (centres unmarked), 15.8%. As to `O=C(C1CCC(=O)N(C2CCCCCC2)C1)N1CCN(c2ccccc2Cl)CC1` (centres unmarked), the “hERG current change (%, negative = inhibition) at 10uM” value stood at -42.9%. Turning to `CCOC(=O)C1(CCc2ccccc2)CCN(Cc2cc(OC)c(OC)cc2OC)CC1`, the “hERG current change (%, negative = inhibition) at 10uM” value is -77.4%. `O=C(COc1ccccc1C(=O)Nc1ccccc1)NCCc1ccccc1`: the “hERG current change (%, negative = inhibition) at 10uM” value was determined as 34.4%. Take `CC(=O)c1ccccc1OCC(O)CN1CCN(CCN2C(=O)c3cccc4cccc(c34)C2=O)CC1` (centres unmarked): the “hERG current change (%, negative = inhibition) at 10uM” value is given as -73.3%.

For the compound `COc1ccc(F)cc1C(=O)C1CCCN(C(=O)C2=C(C)OCCO2)C1` (centres unmarked), the “hERG current change (%, negative = inhibition) at 10uM” value came to 1.15%. On to `COc1ccc(-n2ccnc2CN2CCN(C3CCCC3)C(CCO)C2)cc1` (centres unmarked), for which the “hERG current change (%, negative = inhibition) at 10uM” value is recorded as -29.1%.

In the case of `CCCCn1c(=O)[nH]c(=O)c2c1nc(CN(C)Cc1cccc(OC)c1OC)n2CCC.O=C(O)C(=O)O`, the “hERG current change (%, negative = inhibition) at 10uM” value is listed as 18.5%. `Br.CCn1c2c(c(=N)c3c1CCC3)CCCC2`: the “hERG current change (%, negative = inhibition) at 10uM” value turned out to be -2.41%. `Cc1ccccc1NC(=O)C1CCC(=O)N1` (centres unmarked): the “hERG current change (%, negative = inhibition) at 10uM” value came out at -0.504%. Under `CCOc1ccccc1CN1CCNC(=O)C1CC(=O)NCc1nccn1CC` (centres unmarked) stands 18.8%. In the case of `CCN(CC)CCCn1c2c(c(SCC(=O)N3CCCc4ccccc43)nc1=O)CCC2`, the “hERG current change (%, negative = inhibition) at 10uM” value is on record as -22.9%. Under `CCCc1cc(=O)oc2cc(C)cc(OCC(=O)Nc3cccnc3)c12` stands -0.927%; under `CCn1cnc2cc(NCc3cccs3)ccc21`, -15.9%; under `CCOC(=O)C1(Cc2cccc(OC)c2)CCN(Cc2cccc(OC)c2O)CC1`, -66%.

For the compound `COC(C(=O)N/N=C(\C)c1ccc(C(C)(C)C)cc1)c1ccccc1` (centres unmarked), the “hERG current change (%, negative = inhibition) at 10uM” value came out at 13.1%. With `CC(=O)Nc1ccc(S(=O)(=O)NCCC(=O)OCc2ccccc2F)cc1`, the “hERG current change (%, negative = inhibition) at 10uM” value amounted to -8.68%. `CC(O)[C@@H](C(=O)N1CCNCC1)n1cc(CCCCN)nn1.Cl` (some centres unmarked): the “hERG current change (%, negative = inhibition) at 10uM” value was 14.3%. The result for `COc1ccc(CCNC(=O)Cc2cc(=O)[nH]c(=O)[nH]2)cc1OC` reads -9.44%; that for `Cc1nc2cc(C(=O)N3CCc4ccccc43)ccc2n1-c1ccc(F)c(F)c1`, -69.7%.

As to `COCCNC(=O)C1CC(c2cccc([N+](=O)[O-])c2)=NO1` (centres unmarked), the “hERG current change (%, negative = inhibition) at 10uM” value was 15.8%. The result for `CCCNC(=O)N1CCC(c2nc3ccccc3s2)CC1` reads -16.8%; that for `CCOC(=O)C1CCN(CC(O)COc2ccc(C(C)=O)cc2)CC1.Cl` (centres unmarked), -47.7%. The result for `COc1ccc(C(=O)N2CCN(C3CCCCC3)CC2)cc1OC.O=C(O)C(=O)O` reads -73.6%; that for `CN(C)C1(CNC(=O)C2CCN(S(=O)(=O)c3ccccc3C(F)(F)F)CC2)CCCCC1`, -29.8%; that for `COc1ccc(C)cc1NC(=O)COC(=O)C1CCN(C(=O)c2ccc(Cl)cc2)CC1`, -79.1%. The result for `Cc1cc2ccccc2c(=O)n1CC(=O)NCC1COc2ccccc2O1` (centres unmarked) reads 0.464%. As to `Cc1cccc(-c2nc3c(c(=O)c4ccccc4n3C)c(=O)n2-c2ccccc2)c1`, the “hERG current change (%, negative = inhibition) at 10uM” value is listed as 14%. For the compound `S=C(Nc1ccccc1Cl)N(CCN1CCCCC1)Cc1ccco1`, the “hERG current change (%, negative = inhibition) at 10uM” value is -42.3%. Regarding `CC(=O)OCCn1c(=O)c2cc3c(=O)n(CCOC(C)=O)c(=O)c3cc2c1=O`, the “hERG current change (%, negative = inhibition) at 10uM” value is given as -4.39%. For the compound `CCC1CCCCN1Cc1ccc(CNS(=O)(=O)c2ccc3c(c2)oc(=O)n3C)o1` (centres unmarked), the “hERG current change (%, negative = inhibition) at 10uM” value stood at -19.3%. The result for `CCOc1ccc(CN2CCN(C(=O)Cc3ccccc3)CC2)cc1.O=C(O)C(=O)O` reads -44.1%; that for `CCOc1ccc2[nH]c3c(N4CCc5ccccc5C4)ncnc3c2c1`, 5.49%. Under `CCC(C)NC(=O)CSc1c2c(nc3ccccc13)CCCC2` (centres unmarked) stands -7.98%. In the case of `Cc1cc(S(=O)(=O)N2CCN(c3ccccc3C)CC2)ccc1F`, the “hERG current change (%, negative = inhibition) at 10uM” value was 1.78%. For `O=C1NC(=O)/C(=C\c2ccc(OCc3cccc(C(=O)O)c3)c(Cl)c2)N1`, the “hERG current change (%, negative = inhibition) at 10uM” value was 20.1%.
